Data reported in the supplement of paper PMC10849652.
Targets with a hit are over-represented here; the source holds about 7,900 in all. About 0.6% of all pairs of compound and target were hits.

How the values were obtained:
Experiment in all cases: log2 fold change, soluble protein after heating vs DMSO (PISA); higher = thermal stabilisation; K562 cells, 10 uM, 30 min; active = over 0.2 and 3.5 SD of the protein, either way, in both replicates (recomputed)
[1] = compound: CC[C@@H]1C(=O)N(C)c2cnc(Nc3ccc(C(=O)NC4CCN(C)CC4)cc3OC)nc2N1C1CCCC1
Summary of the method: (§1)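 Quantification of soluble protein used TMTpro 16plex LC-MS/MS, with channel sums equalised. Samples were the supernatant after 21,000xg for 90 min of pooled aliquots from K562 cells (2×10^6 cells/mL) treated with 10 μM compound for 30 min, heated for 3 min over 48°C-58°C, and extracted in PBS with 0.5% NP-40 at 4°C. Values, from duplicates, describe thermal stability against control samples on a log2 fold-change scale.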

[2] = compound: CC[C@@H]1C(=O)N(C)c2cnc(Nc3ccc(C(=O)N[C@H]4CC[C@H](N5CCN(CC6CC6)CC5)CC4)cc3OC)nc2N1C(C)C [volasertib]
Summary of the method: as §1

[3] = compound: CC[C@H](C)N1C=C(C2=C(C=C(C=C21)C3=CN=C(C=C3)N4CCNCC4)C(=O)NCC5=C(C=C(NC5=O)C)C)C
Summary of the method: as §1

[4] = compound: CC[C@H](C)[C@@H](C(=O)N[C@@H]([C@@H](C)O)C(=O)N[C@@H](CC(C)C)C(=O)[C@]1(CO1)C)NC(=O)[C@H]([C@@H](C)CC)N(C)C(=O)C [epoxomicin]
Summary of the method: as §1

[5] = compound: CCn1c(C(=O)N(C2CC2)C2CC2)cc2c3c(ncn3C)c(Nc3cc(C)n(C)n3)nc21
Summary of the method: as §1

[6] = compound: CCn1cc(-c2ccnc3[nH]c(-c4cccc(CN(C)C)c4)cc23)c(-c2ccc(NC(=O)N(C)C)cc2)n1
Summary of the method: as §1

[7] = compound: CN(C)CC(=O)Nc1ccc2[nH]c(=O)c3ccccc3c2c1
Summary of the method: as §1

[8] = compound: CN(CCOC1=CC=C(C=C1)C[C@H]2C(=O)NC(=O)S2)C3=CC=CC=N3 (racemic) [rosiglitazone]
Summary of the method: as §1

[9] = compound: CN1C2=C(C3=C1C(=O)N(N=C3)CC4=CC(=CC=C4)N)SC(=C2)S(=O)C
Summary of the method: as §1

[10] = compound: CN1CCC(CNc2ccc3ncc(-c4cccc(OC(F)(F)F)c4)n3n2)CC1
Summary of the method: as §1

Measured: log2 fold change

PFAS (UniProt O15067)
Sequence of UniProt O15067 (O15067 whole entry, looked up): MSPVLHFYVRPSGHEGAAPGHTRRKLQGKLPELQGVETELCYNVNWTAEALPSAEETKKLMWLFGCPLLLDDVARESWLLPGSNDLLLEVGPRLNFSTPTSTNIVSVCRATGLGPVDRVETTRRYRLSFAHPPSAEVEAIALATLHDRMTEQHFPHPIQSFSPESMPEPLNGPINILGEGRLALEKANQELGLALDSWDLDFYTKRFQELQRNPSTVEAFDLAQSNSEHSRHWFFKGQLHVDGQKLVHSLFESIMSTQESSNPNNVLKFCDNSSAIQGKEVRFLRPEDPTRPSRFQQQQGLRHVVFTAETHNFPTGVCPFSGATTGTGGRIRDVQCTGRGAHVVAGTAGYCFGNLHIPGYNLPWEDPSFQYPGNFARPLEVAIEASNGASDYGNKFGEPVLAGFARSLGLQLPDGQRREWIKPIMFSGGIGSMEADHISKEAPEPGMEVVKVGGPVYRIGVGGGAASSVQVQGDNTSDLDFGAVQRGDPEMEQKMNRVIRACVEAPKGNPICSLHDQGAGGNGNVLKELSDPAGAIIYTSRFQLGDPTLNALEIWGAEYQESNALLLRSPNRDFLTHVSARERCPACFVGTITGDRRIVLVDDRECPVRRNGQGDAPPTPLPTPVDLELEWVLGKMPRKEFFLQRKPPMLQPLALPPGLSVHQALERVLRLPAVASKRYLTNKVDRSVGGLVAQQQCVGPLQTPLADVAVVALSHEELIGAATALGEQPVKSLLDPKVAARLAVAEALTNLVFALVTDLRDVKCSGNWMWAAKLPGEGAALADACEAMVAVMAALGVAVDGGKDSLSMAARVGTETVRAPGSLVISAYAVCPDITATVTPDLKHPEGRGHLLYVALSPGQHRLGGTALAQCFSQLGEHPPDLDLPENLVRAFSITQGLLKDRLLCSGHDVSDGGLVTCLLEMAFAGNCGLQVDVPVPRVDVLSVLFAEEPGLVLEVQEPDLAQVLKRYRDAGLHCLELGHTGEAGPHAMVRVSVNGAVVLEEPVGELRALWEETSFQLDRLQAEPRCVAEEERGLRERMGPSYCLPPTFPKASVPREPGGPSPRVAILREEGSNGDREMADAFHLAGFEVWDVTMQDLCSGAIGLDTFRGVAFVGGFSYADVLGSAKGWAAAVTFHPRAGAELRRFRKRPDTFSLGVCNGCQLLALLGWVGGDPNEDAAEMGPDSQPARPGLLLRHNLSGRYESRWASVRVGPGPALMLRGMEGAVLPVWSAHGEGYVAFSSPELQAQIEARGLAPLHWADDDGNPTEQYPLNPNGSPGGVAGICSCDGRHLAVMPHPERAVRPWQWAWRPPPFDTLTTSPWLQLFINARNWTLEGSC
inactive: [1] -0.04 | [2] -0.124 | [3] 0.113 | [4] -0.016 | [5] -0.218 | [6] -0.069 | [7] 0.031 | [8] -0.003 | [9] -0.241 | [10] -0.001

PCGF2 (UniProt P35227)
inactive: [1] -0.131 | [2] -0.089 | [3] 0.012 | [4] -0.005 | [5] -0.054 | [6] -0.02 | [7] -0.03 | [8] 0.028 | [9] -0.071
active: [10] -0.282

PDS5B (UniProt Q9NTI5)
Sequence of UniProt Q9NTI5 (Q9NTI5 whole entry, looked up): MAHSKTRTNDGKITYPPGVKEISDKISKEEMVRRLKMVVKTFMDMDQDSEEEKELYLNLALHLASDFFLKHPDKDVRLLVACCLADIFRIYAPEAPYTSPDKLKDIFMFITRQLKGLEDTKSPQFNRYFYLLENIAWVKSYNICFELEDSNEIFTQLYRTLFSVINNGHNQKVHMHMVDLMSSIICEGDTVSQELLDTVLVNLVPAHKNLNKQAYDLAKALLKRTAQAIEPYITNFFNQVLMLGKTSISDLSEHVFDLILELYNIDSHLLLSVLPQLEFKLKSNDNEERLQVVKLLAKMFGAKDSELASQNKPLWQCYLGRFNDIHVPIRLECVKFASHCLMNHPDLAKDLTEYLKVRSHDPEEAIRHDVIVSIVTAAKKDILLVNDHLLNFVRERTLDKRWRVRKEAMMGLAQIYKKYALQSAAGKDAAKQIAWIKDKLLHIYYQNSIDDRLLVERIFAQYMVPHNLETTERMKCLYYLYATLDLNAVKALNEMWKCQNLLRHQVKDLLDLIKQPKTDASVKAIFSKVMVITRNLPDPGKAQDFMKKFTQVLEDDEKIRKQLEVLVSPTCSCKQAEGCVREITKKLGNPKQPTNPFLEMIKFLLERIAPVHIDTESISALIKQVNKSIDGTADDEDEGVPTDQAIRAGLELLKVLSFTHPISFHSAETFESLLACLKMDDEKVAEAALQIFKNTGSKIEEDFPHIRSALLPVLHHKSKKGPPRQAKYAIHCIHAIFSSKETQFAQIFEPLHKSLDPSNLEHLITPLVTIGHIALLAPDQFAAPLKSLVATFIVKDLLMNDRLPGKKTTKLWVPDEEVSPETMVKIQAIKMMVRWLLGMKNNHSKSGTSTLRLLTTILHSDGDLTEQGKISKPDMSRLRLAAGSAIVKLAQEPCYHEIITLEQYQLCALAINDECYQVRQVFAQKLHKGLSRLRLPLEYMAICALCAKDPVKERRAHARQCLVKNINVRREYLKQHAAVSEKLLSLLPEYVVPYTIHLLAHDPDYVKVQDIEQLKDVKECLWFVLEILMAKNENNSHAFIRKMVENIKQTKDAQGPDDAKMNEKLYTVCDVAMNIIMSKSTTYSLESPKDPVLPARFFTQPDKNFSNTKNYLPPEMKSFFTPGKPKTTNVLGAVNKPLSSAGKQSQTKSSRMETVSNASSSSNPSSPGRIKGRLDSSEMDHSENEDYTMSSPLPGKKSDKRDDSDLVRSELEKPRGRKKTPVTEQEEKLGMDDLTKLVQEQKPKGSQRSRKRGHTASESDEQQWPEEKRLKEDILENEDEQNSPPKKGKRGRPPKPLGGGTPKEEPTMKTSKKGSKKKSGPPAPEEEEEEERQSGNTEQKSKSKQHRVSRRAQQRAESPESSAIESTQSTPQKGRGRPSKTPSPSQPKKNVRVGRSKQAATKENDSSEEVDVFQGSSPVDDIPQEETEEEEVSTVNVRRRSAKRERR
inactive: [1] -0.004 | [2] 0.024 | [3] 0.12 | [4] 0.105 | [5] -0.113 | [6] 0.103 | [7] 0.079 | [8] 0.035 | [9] 0.131 | [10] -0.41

PURA (UniProt Q00577)
Sequence of UniProt Q00577 (Q00577 whole entry, looked up): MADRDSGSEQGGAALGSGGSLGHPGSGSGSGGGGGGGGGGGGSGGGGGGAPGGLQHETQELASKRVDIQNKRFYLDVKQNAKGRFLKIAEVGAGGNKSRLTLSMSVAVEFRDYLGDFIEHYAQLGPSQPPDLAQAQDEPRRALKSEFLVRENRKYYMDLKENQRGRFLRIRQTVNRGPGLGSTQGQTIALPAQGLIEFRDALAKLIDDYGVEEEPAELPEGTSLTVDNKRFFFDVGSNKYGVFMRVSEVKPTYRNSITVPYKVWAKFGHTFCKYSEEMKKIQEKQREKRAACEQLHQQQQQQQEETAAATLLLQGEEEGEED
inactive: [1] 0.355 | [2] 0.418 | [3] -0.087 | [4] -0.197 | [5] 0.036 | [6] 0.26 | [7] -0.095 | [8] -0.18 | [9] 0.327 | [10] 0.441

PECAM1 (UniProt P16284)
inactive: [1] 0.116 | [2] 0.061 | [3] -0.019 | [4] -0.027 | [5] 0.022 | [6] -0.106 | [7] 0.027 | [8] 0.014 | [9] -0.067 | [10] 0.168

PRKAB1 (UniProt Q9Y478)
inactive: [1] -0.079 | [3] 0.045 | [4] 0.055 | [5] -0.05 | [6] -0.018 | [7] 0.022 | [8] -0.002 | [9] -0.026 | [10] -0.155
active: [2] -0.418

PHAX (UniProt Q9H814)
Sequence of UniProt Q9H814 (Q9H814 whole entry, looked up): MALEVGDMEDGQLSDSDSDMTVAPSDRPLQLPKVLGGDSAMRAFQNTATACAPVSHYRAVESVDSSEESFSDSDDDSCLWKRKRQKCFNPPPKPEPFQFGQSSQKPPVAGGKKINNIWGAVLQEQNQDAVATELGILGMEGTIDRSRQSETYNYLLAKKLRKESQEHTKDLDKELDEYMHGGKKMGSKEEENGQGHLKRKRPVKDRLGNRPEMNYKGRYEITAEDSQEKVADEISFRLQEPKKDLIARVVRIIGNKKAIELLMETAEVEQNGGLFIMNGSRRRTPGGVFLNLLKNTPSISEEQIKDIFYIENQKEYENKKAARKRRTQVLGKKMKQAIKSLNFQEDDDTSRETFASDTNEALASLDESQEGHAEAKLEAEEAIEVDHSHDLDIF
inactive: [1] -0.03 | [2] -0.106 | [3] 0.027 | [4] -0.041 | [5] 0.014 | [6] 0.111 | [7] 0.011 | [8] -0.007 | [9] -0.054 | [10] 0.042

POLR2B (UniProt P30876)
inactive: [1] 0.064 | [2] -0.128 | [3] -0.018 | [4] -0.008 | [5] -0.046 | [6] 0.023 | [7] -0.015 | [8] 0.037 | [9] 0.03 | [10] 0.031

PIP4K2C (UniProt Q8TBX8)
inactive: [3] -0.096 | [4] -0.022 | [5] 0.001 | [6] 0.05 | [7] -0.016 | [8] 0.046 | [9] 0.699 | [10] 0.384
active: [1] 1.12 | [2] 1.19

PUF60 (UniProt Q9UHX1)
Sequence of UniProt Q9UHX1 (Q9UHX1 whole entry, looked up): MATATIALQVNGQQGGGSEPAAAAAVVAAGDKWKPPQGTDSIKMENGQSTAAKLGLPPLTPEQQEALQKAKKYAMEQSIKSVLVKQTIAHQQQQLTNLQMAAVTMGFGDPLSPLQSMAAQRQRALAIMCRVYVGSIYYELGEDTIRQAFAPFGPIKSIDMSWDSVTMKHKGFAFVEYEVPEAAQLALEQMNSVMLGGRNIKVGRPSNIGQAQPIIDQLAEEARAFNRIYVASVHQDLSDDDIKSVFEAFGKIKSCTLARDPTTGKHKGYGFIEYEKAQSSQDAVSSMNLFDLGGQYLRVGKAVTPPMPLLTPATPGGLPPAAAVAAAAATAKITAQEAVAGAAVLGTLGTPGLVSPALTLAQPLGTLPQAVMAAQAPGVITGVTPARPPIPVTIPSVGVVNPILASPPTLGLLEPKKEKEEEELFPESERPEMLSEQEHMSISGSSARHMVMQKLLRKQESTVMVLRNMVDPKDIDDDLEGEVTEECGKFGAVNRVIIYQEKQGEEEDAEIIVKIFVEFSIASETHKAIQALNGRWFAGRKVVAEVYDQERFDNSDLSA
inactive: [1] -0.078 | [3] 0.033 | [4] 0.028 | [5] -0.045 | [6] -0.032 | [7] 0.007 | [8] 0.022 | [9] -0.031 | [10] 0.051
active: [2] -0.304

PRKCE (UniProt Q02156)
inactive: [1] -0.051 | [2] -0.125 | [3] 0.099 | [4] 0.036 | [5] -0.054 | [6] -0.067 | [7] 0.036 | [8] 0.068 | [9] -0.106 | [10] -0.16

PCBP1 (UniProt Q15365)
active: [2] -0.268
inactive: [1] -0.1 | [3] 0.04 | [4] 0.025 | [5] -0.065 | [6] 0.025 | [7] 0.039 | [8] 0.035 | [9] 0.009 | [10] -0.129

PPOX (UniProt P50336)
Sequence of UniProt P50336 (P50336 whole entry, looked up): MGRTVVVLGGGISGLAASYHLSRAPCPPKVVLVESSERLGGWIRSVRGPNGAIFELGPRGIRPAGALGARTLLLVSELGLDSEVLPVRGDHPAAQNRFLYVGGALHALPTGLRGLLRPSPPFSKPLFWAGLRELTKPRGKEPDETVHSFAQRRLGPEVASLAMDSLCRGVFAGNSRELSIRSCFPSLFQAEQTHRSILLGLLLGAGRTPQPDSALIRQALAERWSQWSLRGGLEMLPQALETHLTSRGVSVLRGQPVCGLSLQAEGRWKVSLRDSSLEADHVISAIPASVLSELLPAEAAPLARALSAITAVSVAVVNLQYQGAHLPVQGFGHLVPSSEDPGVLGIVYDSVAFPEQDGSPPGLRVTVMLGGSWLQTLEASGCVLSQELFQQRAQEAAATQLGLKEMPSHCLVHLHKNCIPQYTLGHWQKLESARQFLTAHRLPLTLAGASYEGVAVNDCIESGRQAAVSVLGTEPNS
active: [10] -0.583
inactive: [1] -0.134 | [2] -0.023 | [3] -0.017 | [4] -0.002 | [5] 0.109 | [6] -0.052 | [7] 0.008 | [8] 0.127 | [9] -0.164

PTPN12 (UniProt Q05209)
active: [2] -0.465
inactive: [1] -0.119 | [3] 0.063 | [4] -0.012 | [5] -0.077 | [6] 0.027 | [7] 0.015 | [8] 0.014 | [9] 0.079 | [10] -0.043

PISD (UniProt Q9UG56)
Sequence of UniProt Q9UG56 (Q9UG56 whole entry, looked up): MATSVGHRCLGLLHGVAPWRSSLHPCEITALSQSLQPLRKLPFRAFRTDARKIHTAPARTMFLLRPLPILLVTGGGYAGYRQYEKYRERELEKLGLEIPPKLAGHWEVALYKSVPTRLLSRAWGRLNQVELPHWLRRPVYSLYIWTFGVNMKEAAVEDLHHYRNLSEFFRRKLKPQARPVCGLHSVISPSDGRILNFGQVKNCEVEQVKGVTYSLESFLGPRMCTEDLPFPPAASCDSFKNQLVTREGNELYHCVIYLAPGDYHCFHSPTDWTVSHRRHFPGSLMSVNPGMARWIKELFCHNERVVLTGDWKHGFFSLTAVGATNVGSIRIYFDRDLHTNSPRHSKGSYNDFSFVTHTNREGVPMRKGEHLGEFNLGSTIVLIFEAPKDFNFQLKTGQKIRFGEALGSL
inactive: [1] -0.136 | [2] -0.117 | [3] -0.017 | [4] -0.002 | [5] -0.029 | [6] -0.076 | [7] -0.113 | [8] 0.027 | [9] -0.036 | [10] -0.192
